The structures appear in SMILES notation. About 8,600 (12%) of roughly 69,000 compounds showed an effect of 50% or more. The sample as a whole holds a higher share of strong results than the screen did.

The subject of the test is Plasmodium berghei. Nature of the test: Screen against P. berghei liver stage (PbLuc), transformed with Luciferase, at 10uM. It is filed as functional, HepG2. As to conditions: tested at 10 uM.
Consider `Cc1cc(N2CCN(C(=O)c3cc(Cl)c[nH]3)CC2)nc(C(C)C)n1`, for which the INHIBITION was 24.6%.
With `COCC(=O)N1CCN(Cc2csc(-c3ncccn3)n2)CC1` the figure was 38.9%; with `c1nc(N2CCCC2Cn2cncn2)c2ccsc2n1` (centres undefined), 33%; with `Cc1nn(C)c(Cl)c1C1CCCN1C(=O)c1ccoc1C` (centres undefined), -29.1%.
Then `c1cnc(N2CCOC3(CCN(CC4CCCCC4)CC3)C2)nc1`, with 34.7%; and `COC(=O)c1ccc(-c2noc(CN(CCO)Cc3cccs3)n2)cc1`, with 51%; and `CCN1CCN(C(=O)c2cnc3c(cnn3C3CCCC3)c2)CC1`, with 19.2%.
With `Cc1cc(Cl)ccc1NCC(=O)Nc1cc(C(C)(C)C)no1` the figure was 24.7%.
`CN(c1ncc(C(=O)NCc2ccccc2)c(N)n1)C1CCCCC1`: the INHIBITION was found to be 63.6%.
In the case of `CCN(Cc1ccc(Cl)c(Cl)c1)C(=O)CCn1cncn1`, the INHIBITION stood at 19.3%.
Regarding `Cc1cccc(OCC2CCCN(C(=O)Cn3ccccc3=O)C2)c1` (centres undefined), the INHIBITION stood at 13.6%.
Then `CCC(=O)N1CCN(C(=O)NCCOc2ccc3c(c2)CCC3)CC1`, with 30.2%; and `Cc1nccc(CN2CC[C@@]3(CCCN3Cc3ccccc3)[C@@H](O)C2)n1`, with 39.7%; and `CCN1C(=O)CCCC12CCCN(C(=O)c1ccncc1F)C2` (centres undefined), with 51.4%.
As for `CSCC[C@@H](CO)Nc1ccc(-c2nc(C3CC3)no2)cn1`, the INHIBITION came out at 54.4%.
With `COc1cc2cc3c(nc2cc1OC)OCCN(Cc1ccco1)C3`, the INHIBITION is on record as 16.5%.
Then `Cn1cc(N)c(-c2nnc3n2CCCC3)n1`, with 42.6%; and `Cn1cc(CN2C[C@@H]3CN(C(=O)c4cccn4C)CCO[C@@H]3C2)cn1`, with 24.9%; and `COc1ccc(CC(=O)Nc2ccc3ncn(C(C)C)c(=O)c3c2)cc1`, with 21.2%.
With `CN(C)C[C@@H]1CCC[C@@H]2CN(c3nccc(C(F)(F)F)n3)C[C@@H]21` the figure was -3.58%; with `CC(=O)N(C)C1CCC2(CC1)CNC(=O)c1cc(C)ccc1O2` (centres undefined), -20.2%.
As to `COCC(=O)N1CCCN(Cc2cc(O)c3ccccc3n2)CC1`, the INHIBITION stood at 32.1%.
Then `Cc1noc(C[C@@H]2COC[C@H]3CN(C(=O)C4=CCCC4)C[C@@H]23)n1`, with 34.9%; and `Cc1cnc(N2C(=O)CSC2c2ccc(F)cc2)s1` (centres undefined), with 44.8%; and `Cc1ccc(N2CC3(COCCN(Cc4ccncc4)C3)OCC2=O)s1` (centres undefined), with -36%.
With `CCCn1ncc(C(=O)NC2CCN(C3CCOCC3)CC2)c1C` the figure was 59.3%.
Turning to `CCCS(=O)(=O)N1CCN(CCOC)c2nc(C)ccc2C1`, the INHIBITION amounted to 29.8%.
As to `COCc1noc(CCC(=O)c2ccc3c(c2)OCCO3)n1`, the INHIBITION amounted to -41.4%.
Then `CCc1nc(CC)n(CC(=O)NCc2cccc(C)c2)n1`, with 13%; and `CC(CC(=O)N1CCCN(Cc2nccn2C)CC1)n1cccc1` (centres undefined), with 18.9%.
Take `O=C(OCc1ccccc1)N1CC[C@H]2CC(CO)O[C@@H]2C1` (some centres undefined): the INHIBITION turned out to be 78.3%.
`CNS(=O)(=O)c1ccc(CNC(=O)N(C)C(C)COC)cc1` (centres undefined): the INHIBITION was 44.9%.
Consider `CCc1ccc(CN2Cc3nccn3CC(Cn3cncn3)C2)o1` (centres undefined), for which the INHIBITION is given as -14.3%.
Regarding `C[S+]([O-])CCNC(=O)N1CCSC(C)(C)C1` (centres undefined), the INHIBITION came to 25.4%.
Then `CCCNC(=O)C1CCN(CC(O)c2ccccc2C(F)(F)F)CC1` (centres undefined), with -4.12%; and `O=C(NCc1cccnc1-n1cncn1)c1ccncc1`, with 51.2%; and `CN(CC1(CO)CCC1)C(=O)C1CCC(=O)N(Cc2ccc(Cl)cc2)C1` (centres undefined), with 49%.
In the case of `Cn1ccnc1C(=O)N1CCC2(CC1)CC(Oc1cccnc1)CO2` (centres undefined), the INHIBITION was determined as 32.4%.
As to `Cc1cc(CN(C)CC2CCCN(CCc3ccc(Cl)cc3)C2)[nH]n1` (centres undefined), the INHIBITION was determined as 86.6%.
On to `C[C@H]1C[C@@H]2CCN(Cc3ccccn3)C[C@H]2O1`, for which the INHIBITION is recorded as 15.9%.
Turning to `CCn1ccnc1CN1CCCC1Cn1cc(C)cn1` (centres undefined), the INHIBITION is reported as -53.5%.
With `Cc1ccc2oc(CN3CCC(C(=O)O)(n4ccnc4)CC3)c(C)c2c1` the figure was -23.5%; with `O=C(C1CC1)N1CCC2(CCN2Cc2ccc(F)cc2)C1` (centres undefined), 9.97%.
With `CC(Cn1cccn1)NC(=O)c1ccsc1` (centres undefined) the figure was 15.7%; with `CC(C)NC(=O)c1ccc2nnc(C3CN(C)CCN3C)n2c1` (centres undefined), -37.9%.
As to `COc1ncc(C(=O)NCc2ccc(Br)cc2)cn1`, the INHIBITION amounted to 59.8%.
Then `CN(Cc1ccc(-n2cccn2)cc1)C[C@@H]1CCCN2CCCC[C@H]12`, with 70%.
As for `CCC[C@H]1CN(C(=O)Cn2ccccc2=O)C[C@@H]1NS(C)(=O)=O`, the INHIBITION is 20.6%.
Then `COCCCNC(=O)CN(C)C(=O)c1cc2cc(C)ccc2nc1C`, with 5.885%.
Then `NC(=O)c1cn[nH]c1C1CCCN1C(=O)c1ccccn1` (centres undefined), with 11.8%.
Take `COc1ncc(CN2C[C@@H]3CC[C@@](O)(c4ccc(C)cn4)[C@@H]3C2)cn1`: the INHIBITION is on record as 41.2%.
Then `c1cnc(N2CCOCC3(CCCN(CC4CCOCC4)C3)C2)nc1` (centres undefined), with -4.88%; and `CN(Cc1ccccn1)C(C(=O)O)c1ccc2c(c1)OCO2` (centres undefined), with 40.3%; and `O=C(NCCCc1nc(=O)[nH][nH]1)Nc1cccc(F)c1`, with 48%.
With `CC(c1cccc(S(N)(=O)=O)c1)N(C)CCOc1ccccc1` (centres undefined), the INHIBITION is on record as 22.3%.
Then `c1ccc(COCCN2CCc3[nH]cnc3C2c2ccco2)cc1` (centres undefined), with 63.3%.
As to `O=C(Cc1cccs1)NCC1(O)CCSC1` (centres undefined), the INHIBITION was found to be 54.8%.
For `COCc1noc(-c2cc(Cl)c3c(c2)OCO3)n1`, the INHIBITION is given as -26.1%.
With `O=C1COc2cccc(OCc3ccccn3)c2N1` the figure was 12.3%; with `CN(C(=O)Cc1ccc(NC(=O)NC2CC2)cc1)c1ccccc1`, 8.845%.
With `COc1ccccc1OCCCn1c(C)c(C)oc1=O` the figure was -10.2%.
With `c1cnnc(N2CCCC(NCc3cn4ccccc4n3)C2)c1` (centres undefined) the figure was 27.9%; with `CN1CCCN(c2nc(C3CCCC3)nc3c2cnn3C)CC1`, 26.4%; with `Cc1cccc(N2CCOCC3(C2)CN(c2ccccc2)C(=O)CO3)n1` (centres undefined), 59.3%.
In the case of `c1cnc(-c2cnc(N3CCSCC3)nc2C2CCCO2)cn1` (centres undefined), the INHIBITION is recorded as 27.9%.
Take `Cc1cnc(C)c(-c2cccc(-c3ccn(CCN4CCCC4)n3)c2)n1`: the INHIBITION worked out at 55.6%.
With `O=C(c1cnccn1)N1CCCC(c2cccc(-n3ccnc3)n2)C1` (centres undefined) the figure was 50.1%; with `Cn1cc(-c2nnc3sc(C4CC4)nn23)cn1`, 0.87%.
Then `CCCN1C[C@@H]2CC[C@H]1CN(Cc1ccc(-n3cccn3)cc1)C2`, with 49.5%; and `CN1CCC(N2CCCC(C(=O)N3Cc4ccccc4C3)C2)CC1` (centres undefined), with 10.6%; and `COc1ccc(CCC(=O)N2CCNCC2C(=O)N2CCCC2)cc1` (centres undefined), with 32.1%.
Then `Cc1n[nH]c(C)c1NC(=O)NCc1cc[nH]n1`, with 36%; and `COc1cccc([C@H]2CN(C(=O)c3ccccc3)[C@@H]3CCCN[C@H]23)c1`, with 55.6%.
For `CC(C)Cc1cc(NC(=O)c2ccc3[nH]nnc3c2)n(C)n1`, the INHIBITION was 1.45%.

The values are drawn from ChEMBL document CHEMBL4513216, “Probing the Open Global Health Chemical Diversity Library for Multistage-Active Starting Points for Next-Generation Antimalarials” (ACS Infect Dis, 2020).
